Compound activity (PubChem)
Compounds with a hit are over-represented: about 3.2% of the library has one in this group of screens.
PrPC surface inh – reduces human prion protein on the cell surface; cell surface PrPC, TR-FRET read-out; inhibition, % at 13.8 µM; 0.43% of 370,000 active; in the data active = inhibition above about 24%; also: 0% = median of the test wells and 100% = reference compound wells
FBA Mtb inh – Mtb fructose-bisphosphate aldolase inhibition; purified M. tuberculosis FBA, fluorescence read-out; inhibition, % at 1 µM; 2.3% of 360,000 active; AID 588726; in the data active = inhibition above about 27%;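 also: 0% = vehicle and 100% = reference inhibitor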
Target sequence (P9WQA3 whole entry, looked up): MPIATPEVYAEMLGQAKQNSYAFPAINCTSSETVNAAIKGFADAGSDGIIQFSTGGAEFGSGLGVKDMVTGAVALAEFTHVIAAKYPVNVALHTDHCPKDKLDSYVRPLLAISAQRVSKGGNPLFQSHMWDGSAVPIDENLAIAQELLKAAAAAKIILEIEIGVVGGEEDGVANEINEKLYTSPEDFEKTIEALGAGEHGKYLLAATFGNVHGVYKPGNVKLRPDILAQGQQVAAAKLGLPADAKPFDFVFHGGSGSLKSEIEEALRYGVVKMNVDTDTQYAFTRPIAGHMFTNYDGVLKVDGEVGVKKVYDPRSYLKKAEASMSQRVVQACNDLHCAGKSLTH
TcdB GH inh – TcdB glycohydrolase inhibition. P18177. TcdB glycohydrolase enzymatic assay, plate reader. inhibition, % at 9.99 µM. 0.24% of 350,000 active. AID 652162
GDH-TPI counter-1 – inhibits GDH-TPI coupling enzymes, artifact for Mtb FBA screen. AID 588335. 1.2% of 360,000 active. GDH-TPI coupled enzyme counterscreen, NADH absorbance. inhibition, % at 4.8 µM; in the data active = inhibition above about 30%;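 also: 0% = DMSO wells and 100% = wells lacking the enzyme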
Y pestis TopoI – inhibitors of Yersinia pestis topoisomerase I. activity, % at 10 µM. Y. pestis Topo-I cleavage product accumulation, plate reader. 0.064% of 360,000 active; in the data active = activity above about 50%, passing the limit was not always enough
Mtb FBA confirm – confirmation of M. tuberculosis fructose-bisphosphate aldolase inhibitors; shares compounds with FBA Mtb inh; AID 651616; 78% of 5,600 active; inhibition, % at 1 µM; purified M. tuberculosis FBA, fluorescence read-out; in the data active = inhibition above about 27%;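 also: 0% = vehicle wells and 100% = reference inhibitor wells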
GDH-TPI counter-2 – GDH-TPI inhibition counter-screen for FBA inhibitors; shares compounds with FBA Mtb inh; inhibition, % at 1 µM; GDH-TPI coupled enzyme counterscreen, fluorescence; 81% of 5,600 active
Numbers without * were called inactive; · = no result given; + = active, no number. Rule as the data show it, unless noted: active = inhibition above about 10%; inactive = the rest.

SMILES	PrPC surface inh	FBA Mtb inh	TcdB GH inh	GDH-TPI counter-1	Y pestis TopoI	Mtb FBA confirm	GDH-TPI counter-2
CCn1c2ccccc2c2cc(/C=N/n3cnnc3)ccc21	-1	32*	·	46*	6	59*	48*
NCC[C@@H]1CC[C@@H](NC(=O)C2CC2)[C@@H](CO)O1	·	·	-2	·	·	·	·
Cc1cc(-c2ccccc2)c(C#N)c(N)n1	5	18	·	5	-2	·	·
Cc1ccc2c(n1)sc1c(-c3ccccc3)c(C#N)c(N)nc12	-4	69*	·	20	-1	163*	168*
O=C(O)/C=C/c1cn(-c2ccccc2)nc1-c1cc2ccccc2oc1=O	5	3	1	25	2	·	·
CCCC(O)(c1ccc(Cl)cc1)C(CN1CCOCC1)c1ccc(Cl)cc1 (configuration not stated)	-7	30*	1	3	28	97*	70*
COCC(=O)NC[C@H]1[C@@H](c2ccccc2)[C@@H](CO)N1C(C)=O	·	·	0	·	·	·	·
CCCNC(=O)C[C@H]1CC[C@H]2[C@H](COc3ccc(NC(=O)c4cscn4)cc3C(=O)N2C)O1	·	·	1	·	·	·	·
COc1ccc2c(c1)CCc1cnc(N)nc1-2	-4	106*	0	30	2	-3	-2
CC(=O)Nc1cccc(-c2ccnc3c2CC(C(=O)Nc2ccc4c(c2)OCO4)O3)c1 (configuration not stated)	3	-4	1	4	8	·	·
Cc1cccn2c(=O)c3cc(C(=O)NCCc4ccccc4)c(=N)n(Cc4ccco4)c3nc12	-12	30*	1	-2	3	+	+
Oc1ccccc1Cn1nnc2ccccc21	-4	0	1	-1	4	·	·
O=C(Nc1ccc2c(c1)OCO2)N[C@H]1CC[C@@H](CCNC(=O)C2CC2)O[C@H]1CO	·	·	0	·	·	·	·
COc1ccc2c(COC(=O)CNS(=O)(=O)c3ccc(C)c(C)c3)cc(=O)oc2c1	-3	73*	-2	11	11	31*	28*
Cc1ccc(C(=O)Nn2c(N)c(S(=O)(=O)c3ccc(C)cc3)c3nc4ccccc4nc32)cc1	5	65*	·	35*	47	76*	52*
COc1cccc(/C=N/NC(=O)CNC(=O)c2ccc3c(c2)OCCO3)c1O	2	-2	·	6	-4	·	·
Cc1ccc(S(=O)(=O)N(C)C[C@@H]2Oc3ccc(NC(=O)Nc4ccccc4)cc3CC(=O)N([C@@H](C)CO)C[C@H]2C)cc1	·	·	-1	·	·	·	·
CCCCN(CCCC)Cc1cc(=O)oc2cc(OC)ccc12	5	45*	0	·	·	+	+
Oc1ccccc1C=NNc1nc2ccccc2s1	1	3	-1	24	-4	·	·
CCc1cc2cc(C)ccc2nc1SCC(=O)NNC(=O)c1ccco1	15	1	1	16	25	·	·
N=c1c(C(=O)NCCN2CCOCC2)cc2c(=O)n3ccccc3nc2n1Cc1ccc(F)cc1	-24	40*	0	0	-8	103*	81*
COC(=O)/C(=C/Nc1cccc2ccccc12)[N+](=O)[O-]	7	74*	2	-2	1	98*	80*
Cc1cc(N2CCN(C)CC2)nc2ccc(NC(=O)CCC(=O)NCc3ccco3)cc12	-3	32*	·	5	-10	68*	69*
CN(C)CCNC(=O)c1cccc(-c2cccc3nncn23)c1	1	71*	2	0	-2	134*	88*
COC(=O)[C@]1(C)N[C@H](c2ccc(-c3ccc(OC)cc3)cc2)[C@@H]2C(=O)N(C)C(=O)[C@@H]21	-1	16	-1	13	-5	·	·
CCN(CC)CCNC(=O)c1cc2c(-c3cccc(OC)c3)nn(C)c2s1	2	60*	2	23	-16	173*	129*
Cc1ccccc1-c1ccc2c(c1)O[C@@H](CN(C)C(=O)c1ccccn1)[C@H](C)CN([C@H](C)CO)S2(=O)=O	·	·	1	·	·	·	·
NC(=O)c1sc2nc(-c3cccs3)ccc2c1N	-12	76*	0	25	2	62*	56*
COc1ccc(/C=N/n2c(=O)[nH]c3c([nH]c4ccc(C)cc43)c2=O)cc1CN1CCOCC1	·	93*	0	14	11	127*	101*
C[C@H]1CN([C@@H](C)CO)C(=O)Cc2cc(NC(=O)C3CCCCC3)ccc2O[C@@H]1CN(C)C(=O)Nc1ccc(C(F)(F)F)cc1	·	·	0	·	·	·	·
